Source: PubChem BioAssay
Shown are actives, neighbours in structure and some others; about 1.6% of the full set was active somewhere.
KCNQ2 block: inhibitors of rat KCNQ2 potassium channel; O88943; CHO-K1 KCNQ2, FluxOR thallium flux, 20 min; hits give low values; B-score at 10 µM; 310,000 compounds, 1.1% hits; AID 2156;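 active means fluorescence ratio B-score at most minus 3 library SDs, with starting brightness B-score within 2 library SDs, cut at about -5.5 in these data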
Target sequence (O88943 whole entry, looked up): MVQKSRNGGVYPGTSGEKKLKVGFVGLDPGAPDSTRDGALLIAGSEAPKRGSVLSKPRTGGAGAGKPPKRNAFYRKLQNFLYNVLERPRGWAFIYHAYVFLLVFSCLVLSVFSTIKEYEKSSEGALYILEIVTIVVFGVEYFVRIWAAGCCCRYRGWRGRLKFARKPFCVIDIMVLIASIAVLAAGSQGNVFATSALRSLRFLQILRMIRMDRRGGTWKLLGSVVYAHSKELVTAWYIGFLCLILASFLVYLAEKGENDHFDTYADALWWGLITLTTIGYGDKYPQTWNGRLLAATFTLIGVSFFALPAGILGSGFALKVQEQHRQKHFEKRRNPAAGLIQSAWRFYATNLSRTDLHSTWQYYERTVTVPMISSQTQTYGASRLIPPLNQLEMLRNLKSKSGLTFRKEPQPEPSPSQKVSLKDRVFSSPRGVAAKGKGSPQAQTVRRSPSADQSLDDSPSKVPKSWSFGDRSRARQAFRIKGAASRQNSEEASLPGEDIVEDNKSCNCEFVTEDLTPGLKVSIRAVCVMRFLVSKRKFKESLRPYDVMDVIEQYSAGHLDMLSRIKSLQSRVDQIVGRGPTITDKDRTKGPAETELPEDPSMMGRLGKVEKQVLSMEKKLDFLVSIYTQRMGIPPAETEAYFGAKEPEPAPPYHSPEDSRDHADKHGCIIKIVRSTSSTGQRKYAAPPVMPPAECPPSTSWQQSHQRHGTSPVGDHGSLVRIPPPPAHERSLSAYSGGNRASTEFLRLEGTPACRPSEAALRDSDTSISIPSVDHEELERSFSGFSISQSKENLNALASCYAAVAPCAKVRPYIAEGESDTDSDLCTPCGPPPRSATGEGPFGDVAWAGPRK
KCNQ2 pot: KCNQ2 (rat) channel potentiation; CHO-K1 KCNQ2, FluxOR thallium flux fluorescence; hits give high values; 310,000 compounds, 0.54% hits; O88943; AID 2239; B-score at 10 µM;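 active means fluorescence ratio B-score at least 3 SD of library B-scores, with initial fluorescence B-score within 3 of them, cut at about 5.3 in these data; same plate scores as AID 2156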;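 further: B-score of peak minus minimum over baseline fluorescence ratio after K+ and Tl+ stimulus; positive B-score means potentiation of KCNQ2 with more thallium influx and brighter signal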
Kir21 confirm: confirmation of mouse Kir2.1 potassium channel inhibitors | shares compounds with KCNQ2 pot | Kir2.1-expressing cells, FluxOR thallium flux fluorescence; hits give low values | Tl flux remaining, % of negative control (hits give low values), % at 10 µM | 2,300 compounds, 41% hits | AID 2032;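 active means Primary-screen hit whose thallium flux fell at least 3 control SD below untreated wells in both duplicates, with normal baseline fluorescence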;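 further: 0% = blank wells without stimulus and 100% = stimulated no-compound controls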
HEK293 Tl flux: counter-screen for Kir2.1 inhibitors: effect in parental HEK293 cells. shares compounds with KCNQ2 pot. 2,300 compounds, 19% hits. FluxOR signal as % of negative control (100 = no effect), % at 10 µM. FluxOR thallium flux fluorescence; 0% = unstimulated blank wells;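 active means dye signal at least 3 control SD above or below untreated wells in both duplicates, raw fluorescence within 3, either direction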;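 further: percent is based on the flux ratio of peak minus minimum fluorescence over baseline F0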
CHO-K1 Tl ctr: alters thallium flux in parental CHO-K1 cells, KCNQ2 counter-screen | shares compounds with KCNQ2 pot | FluxOR thallium flux fluorescence; zero = vehicle mean+3SD, 100% = vehicle-minus-blank window | activity increase over 3SD of controls, % at 10 µM | 1,200 compounds, 43% hits | AID 2282;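 active means signal rise of at least 3 SD above the untreated control mean, in both duplicate wells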;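 further: counter screen of KCNQ2 potentiator hits so any rise reflects channel-independent effects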
KCNQ1 pot spec: selectivity of KCNQ2 potentiators: effect on human KCNQ1. shares compounds with KCNQ2 pot. CHO KCNQ1 stable, FluxOR thallium flux fluorescence; beyond 3SD, as % of vehicle-control signal. activation over 3SD threshold, % at 10 µM. 1,200 compounds, 28% hits. AID 2283;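 active means fluorescence ratio rise of at least 3 SD of vehicle wells above their mean, in both replicate wells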;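 further: 0% = vehicle mean plus 3 SD and 100% = vehicle minus unstimulated blank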
KCNQ2 pot conf: rat KCNQ2 channel potentiator confirmation. shares compounds with KCNQ2 pot. potentiation, less the hit threshold, % at 10 µM. 1,200 compounds, 68% hits. CHO-KCNQ2 cells, FluxOR thallium flux fluorescence;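 active means fluorescence ratio rising 3 SD or more over the vehicle control mean in both replicates, plus primary screen hit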;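 further: peak minus minimum thallium fluorescence divided by baseline after K/Tl stimulus; 0% = vehicle mean plus 3 SD and 100% = vehicle minus unstimulated blank difference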
Kir2-1 sel: selectivity of KCNQ2 potentiators: effect on mouse Kir2.1 | shares compounds with KCNQ2 pot | HEK293 Kir2.1, FluxOR thallium flux fluorescence | activity over 3SD threshold, % at 10 µM | 1,200 compounds, 2% hits;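 active means fluorescence ratio rise of at least 3 SD above the vehicle-control mean, seen in both replicates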;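 further: 0% = vehicle mean plus 3 SD and 100% = vehicle minus no-stimulus blank window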
KCNQ2 W236L MoA: rat KCNQ2 W236L mutant potentiation by KCNQ2 potentiators; shares compounds with KCNQ2 pot; CHO KCNQ2-W236L, automated patch clamp current; current increase over 3SD of negative controls (%), hits give high values, % at 25 µM; 940 compounds, 10% hits; AID 2558;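 active means current increase at least 3 SD of the untreated controls above them in both duplicate recordings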
An asterisk follows results filed as active.

What do the screens show for `CN(CC1COc2ccccc2O1)C(=S)Nc1ccccc1` (centres undefined)?
KCNQ2 block: inactive

Results for COc1ccc(C(=O)OCCN2CCN(C3=NS(=O)(=O)c4ccccc43)CC2)cc1OC ?
KCNQ2 block: inactive; KCNQ2 pot: 0.81

Results for Cc1ccc(-c2cnc(C3CC3)o2)cc1S(=O)(=O)Nc1ccccc1 ?
KCNQ2 block: inactive

What do the screens show for `CN(C)CC#CCOC(c1ccccc1)c1ccccc1`?
KCNQ2 block: inactive; Kir21 confirm: 50%*; HEK293 Tl flux: inactive

What do the screens show for `COc1ccc(N2CCN(C(=O)c3oc4ccccc4c3NC(=O)Cc3ccc(OC)c(OC)c3)CC2)cc1`?
KCNQ2 block: inactive

What do the screens show for `O=C(CCNS(=O)(=O)c1ccccc1)N1CCC(Cc2ccccc2)CC1`?
KCNQ2 block: inactive; KCNQ2 pot: 10*; Kir21 confirm: inactive; HEK293 Tl flux: inactive; CHO-K1 Tl ctr: 14*; KCNQ1 pot spec: 88*; KCNQ2 pot conf: 8.7*; Kir2-1 sel: -36; KCNQ2 W236L MoA: inactive

How did C=CCNC(=S)Nc1sc2c(c1C(=O)OCC)CC(C(C)C)OC2 (centres undefined) do in these assays?
KCNQ2 block: inactive; KCNQ2 pot: 8.8*; Kir21 confirm: inactive; HEK293 Tl flux: 197%*; CHO-K1 Tl ctr: 22*; KCNQ1 pot spec: 84*; KCNQ2 pot conf: 14*; Kir2-1 sel: -31; KCNQ2 W236L MoA: inactive

How did Cc1ccc(NC(=O)c2ccc(Cn3cc(Cl)cn3)o2)c(C)c1 do in these assays?
KCNQ2 block: inactive; Kir21 confirm: 26%*; HEK293 Tl flux: inactive

What do the screens show for `Cc1nc(=S)n(-c2ccccc2)[nH]1`?
KCNQ2 block: inactive

Results for CC(C)(C)N1CC(C(=O)Nc2ccc(C#N)cc2)CC1=O (centres undefined) ?
KCNQ2 block: inactive; KCNQ2 pot: 0.89

What do the screens show for `O=C(c1ccco1)N1CCN(C(=O)c2ccc(-c3cccc(C(F)(F)F)c3)o2)CC1`?
KCNQ2 block: inactive; KCNQ2 pot: 0.1

How did COc1ccc(C2=NOC(Cn3c(Cc4ccc(Cl)cc4)nc4c3c(=O)n(C)c(=O)n4C)C2)cc1 (centres undefined) do in these assays?
KCNQ2 block: inactive; KCNQ2 pot: 5.4*; Kir21 confirm: inactive; HEK293 Tl flux: inactive; CHO-K1 Tl ctr: 6.7*; KCNQ1 pot spec: -39; KCNQ2 pot conf: -13; Kir2-1 sel: -24

How did CC(=O)n1c(-c2ccccc2)c(-c2ccccc2)n(C)c1=O do in these assays?
KCNQ2 block: inactive

How did Cc1cccc(N(CC(=O)Nc2ccccc2-c2ccccc2)S(=O)(=O)c2ccccc2)c1C do in these assays?
KCNQ2 block: inactive

What do the screens show for `COc1ccc(-c2cc(C(F)(F)F)n3nc(C)cc3n2)cc1`?
KCNQ2 block: inactive

How did C=CCn1c(=S)[nH]c2ccc(Br)cc2c1=O do in these assays?
KCNQ2 block: inactive; KCNQ2 pot: 5.9*; Kir21 confirm: inactive; HEK293 Tl flux: inactive; CHO-K1 Tl ctr: -9; KCNQ1 pot spec: -38; KCNQ2 pot conf: -5; Kir2-1 sel: -36; KCNQ2 W236L MoA: inactive

How did Cc1ccc2c(c1)cc(CN(Cc1cccs1)C(=O)c1ccco1)c1nnnn12 do in these assays?
KCNQ2 block: inactive; KCNQ2 pot: 1.8

What do the screens show for `Cc1onc(-c2ccccc2)c1CNS(=O)(=O)c1ccccc1[N+](=O)[O-]`?
KCNQ2 block: inactive; KCNQ2 pot: 0.48; Kir21 confirm: 60%*; HEK293 Tl flux: inactive

What do the screens show for `COC(=O)C[C@H]1c2ccccc2S(=O)(=O)N1Cc1ccc(OC)cc1`?
KCNQ2 block: inactive

What do the screens show for `Cn1c(=O)c2c(ncn2CCOc2ccc(F)cc2)n(C)c1=O`?
KCNQ2 block: inactive; KCNQ2 pot: 2.8

Results for CCCCCCCCCCCNC(=O)c1ccoc1C ?
KCNQ2 block: inactive; KCNQ2 pot: 13*; CHO-K1 Tl ctr: -20; KCNQ1 pot spec: 66*; KCNQ2 pot conf: 37*; Kir2-1 sel: -64; KCNQ2 W236L MoA: inactive

Results for Cc1ccc2c(c1)C(c1ccncc1)=NNC(c1ccccc1)=N2 ?
KCNQ2 block: inactive

Results for CCn1c(=O)c(C(=O)Nc2ccccc2C)c(O)c2ccccc21 ?
KCNQ2 block: inactive

How did O=C(COC(=O)Cc1ccsc1)Nc1ccc(Cl)c(S(=O)(=O)N2CCOCC2)c1 do in these assays?
KCNQ2 block: inactive; KCNQ2 pot: 0.48

How did Cc1ccc(NC(=O)COC(=O)C2CC2C)c(S(=O)(=O)N2CCCCC2)c1 (centres undefined) do in these assays?
KCNQ2 block: inactive; KCNQ2 pot: 5.3*; Kir21 confirm: inactive; HEK293 Tl flux: inactive; CHO-K1 Tl ctr: -14; KCNQ1 pot spec: -17; KCNQ2 pot conf: -23; Kir2-1 sel: -50

What do the screens show for `CCCCC(CC)CNS(=O)(=O)c1ccc2c(c1)CCN2C(=O)CCC(=O)O` (centres undefined)?
KCNQ2 block: inactive; Kir21 confirm: inactive; HEK293 Tl flux: inactive

How did Cc1ccc(Cl)c(OCC(=O)NCC(c2cccs2)N2CCOCC2)c1 (centres undefined) do in these assays?
KCNQ2 block: inactive; Kir21 confirm: 64%*; HEK293 Tl flux: inactive

Results for C=CCn1c(Cc2cccs2)nnc1SC/C=C/c1ccccc1 ?
KCNQ2 block: inactive; Kir21 confirm: 31%*; HEK293 Tl flux: inactive

How did CC(C)[C@H](NC(=O)c1ccc(F)cc1)C(=O)NC1=NCCS1 do in these assays?
KCNQ2 block: inactive

How did Cc1ccc(CNCC(O)(c2ccccc2)c2ccc(F)cc2)cc1 (centres undefined) do in these assays?
KCNQ2 block: inactive

Results for O=C(Nc1ccc(N2CCOCC2)cc1)c1cc(-c2ccncc2)nc2ccccc12 ?
KCNQ2 block: inactive

How did c1ccc2c(c1)OC(CCCN1CCCCC1)c1ccccc1S2 (centres undefined) do in these assays?
KCNQ2 block: inactive; Kir21 confirm: 49%*; HEK293 Tl flux: inactive

How did CC1=N/C(=C\c2ccc([N+](=O)[O-])cc2)C(=O)N1c1ccc(F)cc1F do in these assays?
KCNQ2 block: inactive
